A selection: hits, their analogues and other compounds. The true share with any hit is near 2.4%.
Mcl1 Noxa PPI: Mcl-1/Noxa interaction inhibition; TR-FRET Mcl-1/Noxa peptide binding, 2 h; AID 1022; hit rate 1.5% among 220,000; inhibition, % at 21.7 µM; Q07820;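 active = compounds that cut the protein-peptide binding signal by more than 50% relative to plate controls in a single-dose test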;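 also: His-tagged Mcl-1 with rhodamine Noxa BH3 peptide and terbium anti-His antibody; 0% = Mcl-1 plus Noxa peptide wells and 100% = peptide-only wells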
MCL1 BIM primary: MCL1-BIM-BH3 interaction inhibition (human); AID 2057; GST-MCL1 / FITC-Bim-BH3 fluorescence polarization; inhibition, % at 10.9 µM; hit rate 0.68% among 320,000;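 active = inhibition above the mean inhibition of all tested compounds plus 3 SD, set per campaign, cut at about 40% in these data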;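 also: 0% = DMSO wells and 100% = unlabeled Bim-BH3 peptide control; higher means more loss of mP so more displacement of Bim peptide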
Mcl1-Bid inh: Mcl-1/Bid interaction inhibition; Q07820; TR-FRET Mcl-1/Bid-Dy647 peptide binding, 1536-well; inhibition, % at 21.7 µM; hit rate 0.97% among 220,000; AID 1021;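 active = compounds that cut the binding signal by more than half at the single screening dose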;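 also: His-tagged Mcl-1 with europium anti-His antibody binding Bid BH3 peptide; 0% = Mcl-1 plus peptide wells and 100% = peptide-only wells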
Bim-Mcl-1: inhibitors of Bim-Mcl-1 interaction, human; Q07820; hit rate 0.1% among 190,000; inhibition, % at 10 µM; AID 1009; Bead-based flow cytometry, Bim peptide-Mcl-1 binding; in the data active = inhibition above about 40%;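 also: 0% = no compound tracer wells and 100% = peptide blocker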
L929 necroptosis: L929 zVAD cell death inhibition. L929 zVAD necroptosis rescue, ATP luminescence, 24 h; with zVAD 60 µM. viability rescue, % at 10 µM. hit rate 0.38% among 220,000. AID 1377;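 active = activation, scaled between plate controls, above about 75%, limit read from the data; inactive = activation under that limit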;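 also: 0% = zVAD with DMSO and 100% = DMSO alone without zVAD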
TNF necrop inh: inhibitors of TNF-alpha induced necroptosis in Jurkat FADD-/- cells; Jurkat FADD-/- TNF necroptosis rescue, ATP luminescence, 24 h; 0 = TNF only, 100 = no-TNF cells; activation (protection from cell death), % at 10 µM; hit rate 0.068% among 220,000;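 active = activation, meaning protection from cell death, of at least 50% relative to plate controls; inactive = activation below 50%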;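 also: necroptosis triggered by 40 ng/mL TNF-alpha added together with compound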
BCLXL inh confirm: Bcl-xL (human) inhibition, MCL1 counter-screen confirmation. inhibition, % at 10.9 µM. shares compounds with MCL1 BIM primary. hit rate 54% among 1,700. GST-Bcl-xL / FITC-Bim BH3 peptide FP binding;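 active = inhibition above a cutoff equal to the mean inhibition of all tested compounds plus 3 SD, cut at about 30% in these data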;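 also: 0% = DMSO wells and 100% = unlabeled Bim BH3 control peptide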
Target sequence (Q07817 whole entry, looked up): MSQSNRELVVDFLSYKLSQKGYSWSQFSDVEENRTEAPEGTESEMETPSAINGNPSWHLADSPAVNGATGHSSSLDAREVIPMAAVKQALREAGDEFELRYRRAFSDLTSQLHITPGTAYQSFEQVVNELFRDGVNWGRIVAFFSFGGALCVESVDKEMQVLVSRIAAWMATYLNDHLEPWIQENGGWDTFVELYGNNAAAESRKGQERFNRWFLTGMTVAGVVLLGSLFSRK
MCL1 BIM confirm: confirmation of human MCL1 and BIM-BH3 interaction inhibitors; shares compounds with MCL1 BIM primary; GST-MCL1 / FITC-Bim-BH3 fluorescence polarization; inhibition, % at 10.9 µM; hit rate 61% among 1,700; AID 2168;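 active = inhibition above the average of all tested compounds plus 3 SD, cut at about 40% in these data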;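 also: 0% = DMSO wells and 100% = unlabeled Bim-BH3 control peptide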
* hit, by the source's call; x = not tested or not shown; + = active, no number.

SMILES | Mcl1 Noxa PPI | MCL1 BIM primary | Mcl1-Bid inh | Bim-Mcl-1 | L929 necroptosis | TNF necrop inh | BCLXL inh confirm | MCL1 BIM confirm
O=C(c1ccco1)[C@@H]1[C@@H]2C(=O)N(c3ccccc3)C(=O)[C@@H]2C2c3ccccc3C=CN21 (stereo not given in full) | x | 79* | x | x | 2 | -1 | 60* | 77*
CCCOC(=O)c1c(N)sc2c1CCC2 | -12 | 10 | -100 | 3 | 1 | -7 | x | x
O=C(/C=C/c1ccccc1)NC(=S)Nc1ccccc1O | x | 14 | x | x | x | x | x | x
O=C(O)CN1C(=O)/C(=C\c2cc(Br)ccc2OCc2ccc([N+](=O)[O-])cc2)SC1=S | x | 72* | x | x | x | x | 37* | 61*
CCCn1cc(CN2CCCC(C(=O)c3ccc4c(c3)OCO4)C2)c(C)n1 (stereo not given) | x | 6 | x | x | x | x | x | x
CCCC1=NN2C(=N)/C(=C\c3ccc(SCc4ccco4)o3)C(=O)N=C2S1 | 84* | 80* | 49 | 2 | 1 | -3 | 7 | 26
C=C(C)c1cccc(C(C)(C)NC(=O)Nc2ccc(OC)nc2)c1 | x | 91* | x | x | x | x | 57* | 73*
CCOc1cccc(=O)c2c(C)n(-c3ccc(C(=O)O)cc3)c(C)c12 | 14 | 86* | -51 | 0 | 0 | 0 | 36* | 53*
COc1ccc(CNC(=O)CSc2nc3ccc(C)cc3[nH]2)cc1OC | x | -7 | x | x | x | x | x | x
COc1cc2c(ccc3cc(OC)c(OC)c(O)c32)cc1O | 107* | 78* | -21 | x | 64 | -9 | 29 | 82*
Cc1ccc(CNC(=O)CSc2nc3ccccc3[nH]2)cc1 | x | -14 | x | x | x | x | x | x
C=CCn1c(SCC(=O)c2ccc(O)c(O)c2)nnc1-c1ccccc1OC | 19 | 54* | -58 | -2 | 2 | -6 | 9 | 18
COc1cc2[nH]c(=O)n(CCC(=O)N3CCN(Cc4ccccc4)CC3)c(=O)c2cc1OC | 3 | -4 | -5 | -4 | 1 | 1 | x | x
COc1ccc(NC(=O)c2cccc(-c3ccc(O)cc3)c2)cn1 | x | 179* | x | x | x | x | 107* | 133*
CCN(CC)C(=O)CSc1nnc2nnc3cc(C)ccc3n12 | -3 | 32 | -12 | x | 0 | -3 | x | x
CC1CCCCN1C(=O)Cn1nnc(-c2cccnc2)n1 (stereo not given) | 16 | 91* | -10 | -2 | 0 | 0 | 73* | 110*
O=C(NNS(=O)(=O)c1ccccc1)Nc1ccc(F)cc1 | x | 3 | x | x | x | x | x | x
NC(=O)NCCCC(=O)NCC(c1ccccc1Cl)c1c[nH]c2ccccc12 (stereo not given) | x | 6 | x | x | x | x | x | x
CCOC(=O)C1(CCOc2ccccc2)CCN(C(=O)CCSC)CC1 | x | -5 | x | x | x | x | x | x
COC(=O)C1=C(C)NC(=O)/C1=C\N(C)C | 13 | 105* | -44 | 0 | 0 | 0 | 8 | 8
CN=c1scc(-c2cccs2)n1/N=C/c1ccc(O)c(O)c1O | 108* | 53* | -50 | 3 | 0 | -6 | 68* | 56*
COc1ccc(OC)c(-c2c3cc(O)c(=O)cc-3oc3cc(O)c(O)cc23)c1 | 91* | 118* | -1 | -116 | 3 | -5 | 120* | 133*
CCCN1CCN(CCCNC(=O)c2cc3c(=O)n(C)c4ccccc4c3n2C)CC1 | 12 | 4 | -30 | -1 | 53 | 2 | x | x
O=C(O)c1ccc2c3c(cccc13)C(=O)N(c1ccccc1)C2=O | -2 | 37 | -61 | 3 | 0 | -1 | x | x
COc1cc(/C=N/N(C)C)cc(Br)c1O | 25 | -1 | -146 | x | 0 | -1 | x | x
C=CCn1c(SCC(=O)c2ccc(O)c(O)c2)nnc1-c1cccnc1 | 58* | 41* | -36 | x | 1 | 1 | 12 | 47*
CN=c1scc(C)n1/N=C/c1ccc(O)c(O)c1O | 91* | 58* | -84 | 8 | -1 | -3 | 79* | 121*
Cc1cc(NC(=O)CCN2C(=O)/C(=C/c3ccccc3F)SC2=S)no1 | 42 | 3 | -6 | 4 | 0 | 0 | x | x
Nc1ccc(-c2c3ccc(=O)cc-3oc3cc(O)ccc23)cc1C(=O)O | x | 118* | x | x | x | x | 104* | 112*

Screening data: PubChem BioAssay, several laboratories
